NALP3 yeast inh = blocks the NALP3 inflammasome reconstituted in yeast; Yeast reconstituted NLRP3/ASC/caspase-1, beta-gal luminescence, 24 h; inhibition, % at 10 µM; actives 0.39% (n = 330,000);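 active = inhibition of 50% or more; inactive = inhibition below 50%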;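 note: plate controls were induced DMSO wells for no effect and uninduced yeast grown without galactose for full effect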
tim23-1 inh = tim23-1 yeast growth inhibition. S. cerevisiae tim23-1 growth, BacTiter-Glo luminescence, 24 h. actives 1.3% (n = 330,000). AID 463212. inhibition, % at 20 µM;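 active = growth inhibition of the mutant yeast at or above 50%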;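 note: temperature-sensitive mutant grown at 25 °C; plate controls were DMSO-treated mutant yeast for no effect and medium wells lacking yeast for full effect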
tim10-1 inh = growth inhibitors of tim10-1 mutant yeast; inhibition, % at 20 µM; actives 2.2% (n = 330,000); S. cerevisiae tim10-1 ts strain growth, BacTiter-Glo, 24 h;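 active = inhibition of at least 40%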;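 note: mutant grown at 25 °C; 0% = DMSO wells with yeast and 100% = wells holding no yeast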
NALP1 inh = inhibitors of NALP1 inflammasome in yeast; S. cerevisiae NALP1/ASC/caspase-1 growth, X-gal OD620, 72 h; inhibition, % at 10 µM; actives 0.61% (n = 280,000); in the data active = inhibition mostly above about 24%, no sharp cut-off; inactive = mostly below about 32%
TIM10 inh = growth inhibitors of TIM10 yeast strain; S. cerevisiae TIM10 strain growth, BacTiter-Glo luminescence, 24 h; inhibition, % at 10 µM; actives 1.4% (n = 330,000); AID 463195;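 active = inhibition of 40% or more at the single tested concentration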;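 note: wild-type TIM10 isogenic control strain grown at permissive 25 °C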
Active calls of the source: *. Only some compounds are listed: those with a hit (about 4% of all), similar ones and a draw of the others.

O=C(Nc1ccc([N+](=O)[O-])cc1)C1COc2ccccc2O1 (centres undefined) was read as NALP3 yeast inh 8, tim23-1 inh 12, tim10-1 inh 18, NALP1 inh 6 and TIM10 inh -11.
c1cc2c(c(NCc3ccncc3)c1)CCCC2 was read as NALP3 yeast inh 3, tim23-1 inh -3, tim10-1 inh -11, NALP1 inh 38* and TIM10 inh -1.
`COCCNC(=O)c1cc2nc3c(c(C(F)(F)F)n2n1)CCc1ccccc1-3` gave NALP3 yeast inh -12, tim23-1 inh -5, tim10-1 inh 15, NALP1 inh 30* and TIM10 inh -12.
`O=C(CSc1ncnc2sc3c(c12)CCCC3)c1ccco1` gave NALP3 yeast inh 14, tim23-1 inh 35, tim10-1 inh 39, NALP1 inh 23 and TIM10 inh 5.
Screening Cc1cc(=O)oc2c(C(=O)/C=C/c3ccccc3)c(O)ccc12 returned NALP3 yeast inh 29, tim23-1 inh 13, tim10-1 inh 27, NALP1 inh 2 and TIM10 inh -7.
`Cn1c(O)c(N=NC(=O)c2ccco2)c2ccccc21` gave NALP3 yeast inh 18, tim23-1 inh -2, tim10-1 inh 10, NALP1 inh 36* and TIM10 inh -2.
Screening CCn1nc(NS(=O)(=O)c2ccc([N+](=O)[O-])cc2)c2cc3ccccc3nc21 returned NALP3 yeast inh 19, tim23-1 inh 9, tim10-1 inh 2, NALP1 inh -4 and TIM10 inh 11.
CC(=O)/C(=C\N(C)C)Sc1ccc(Cl)cc1 was read as NALP3 yeast inh 12, tim23-1 inh -2, tim10-1 inh -8, NALP1 inh 28 and TIM10 inh -4.
`COc1ccc(N2C(=O)CC(N(C)CCc3ccc(OC)c(OC)c3)C2=O)cc1` (centres undefined) gave NALP3 yeast inh 20, tim23-1 inh 25, tim10-1 inh 32, NALP1 inh 41* and TIM10 inh 27.
COc1ccc(OCC(N)=O)cc1 was read as NALP3 yeast inh 10, tim23-1 inh 19, tim10-1 inh 0, NALP1 inh 39* and TIM10 inh 2.
`O=C(O)C1CC=CCC1C(=O)N1CCN(c2nc(-c3ccccc3Cl)c3cc(Br)ccc3n2)CC1` (centres undefined) gave NALP3 yeast inh 17, tim23-1 inh 23, tim10-1 inh 21, NALP1 inh 27* and TIM10 inh 12.
Cc1ccc2c(c1)N(C(=O)CCC(=O)NC1CCCCCC1)CCO2 was read as NALP3 yeast inh 4, tim23-1 inh 16, tim10-1 inh 13, NALP1 inh 10 and TIM10 inh 12.
`C[C@H](CO)N1C[C@H](C)[C@@H](CN(C)S(=O)(=O)c2cccs2)Oc2ccc(NS(=O)(=O)c3ccccc3)cc2C1=O` gave NALP3 yeast inh 1, tim23-1 inh 20, tim10-1 inh 5 and TIM10 inh 1.
Cc1cccc(NC(=O)CSc2nnc(CNC(=O)c3ccco3)n2C)c1C was read as NALP3 yeast inh 13, tim23-1 inh 18, tim10-1 inh 23 and TIM10 inh 5.
For OCCC1CN(Cc2cccn2-c2nccs2)CCN1C1CCCCC1 (centres undefined) the results were NALP3 yeast inh 0, tim23-1 inh 6, tim10-1 inh 2, NALP1 inh 25* and TIM10 inh -8.
For CSc1ccc(S(=O)(=O)N2CCC(C(=O)NCC3CCCO3)CC2)cc1 (centres undefined) the results were NALP3 yeast inh 21, tim23-1 inh 12, tim10-1 inh 7, NALP1 inh 2 and TIM10 inh 1.
For S=c1nc(-c2ccccc2)n(Cc2ccco2)c2c1CCCC2 the results were NALP1 inh -9.
`CC(=O)N1CCc2cc(S(=O)(=O)NCCC(=O)Nc3cc(C)cc(C)c3)ccc21` gave NALP3 yeast inh 14, tim23-1 inh -2, tim10-1 inh 11, NALP1 inh 40* and TIM10 inh -9.
`Clc1ccc(-c2cnc(Oc3ccccc3)nc2)cc1` gave NALP3 yeast inh -9, tim23-1 inh 16, tim10-1 inh 15, NALP1 inh 39* and TIM10 inh 10.
Screening NC(=O)CN1CCOCCOCCN(CC(N)=O)CCOCC1 returned NALP3 yeast inh 0, tim23-1 inh 7, tim10-1 inh -3, NALP1 inh 39* and TIM10 inh 7.
`COC(=O)c1ccccc1SC1CC(=O)N(c2ccccc2)C1=O` (centres undefined) gave NALP3 yeast inh 11, tim23-1 inh 31, tim10-1 inh 26, NALP1 inh 78* and TIM10 inh 13.
Screening O=C(Nc1nc2cc3c(cc2s1)OCCO3)c1ccncc1 returned NALP3 yeast inh -1, tim23-1 inh 7, tim10-1 inh 15, NALP1 inh -11 and TIM10 inh 4.
`CC(=O)c1cccc(OCC(O)CN2CCN(C(=O)c3ccco3)CC2)c1` (centres undefined) gave NALP3 yeast inh 17, tim23-1 inh -2, tim10-1 inh 2, NALP1 inh 25 and TIM10 inh -17.
For Cc1cc(C)nc(NS(=O)(=O)c2ccc(NC(=O)CSc3nc(-c4ccccc4)c(C#N)c(=O)[nH]3)cc2)n1 the results were NALP3 yeast inh 8, tim23-1 inh 5, tim10-1 inh 9, NALP1 inh 23 and TIM10 inh 6.
Screening CN(c1ccc(OCC(=O)Nc2ccc3[nH]c(=O)[nH]c3c2)cc1)S(=O)(=O)c1ccc(Cl)cc1 returned NALP3 yeast inh -6, tim23-1 inh 5, tim10-1 inh 12, NALP1 inh 42* and TIM10 inh 1.
Screening Cc1cccc(N2CCN(C(=O)C3CC(=O)N(C4CCCC4)C3)CC2)c1C (centres undefined) returned NALP3 yeast inh 16, tim23-1 inh 10, tim10-1 inh 3, NALP1 inh 8 and TIM10 inh 12.
Cc1nn(-c2ccccc2)c2[nH]c(=O)cc(C(F)(F)F)c12 was read as NALP3 yeast inh 8, tim23-1 inh 25, tim10-1 inh 5, NALP1 inh 38* and TIM10 inh 22.
CCN(CC(=O)NCc1cccs1)C(=O)CCC(=O)c1ccc(F)cc1 was read as NALP3 yeast inh 1, tim23-1 inh 5, tim10-1 inh -3 and TIM10 inh 4.
Cc1ccc(Sc2ncccc2[N+](=O)[O-])cc1 was read as NALP3 yeast inh -9, tim23-1 inh 6, tim10-1 inh 8, NALP1 inh 11 and TIM10 inh -18.
Screening O=C(Nc1ccc(F)cc1)c1ccc(C(=O)N2CCCC(O)C2)cc1 (centres undefined) returned NALP3 yeast inh 11, tim23-1 inh 10, tim10-1 inh -1 and TIM10 inh 3.
Screening COc1ccc(C(=O)OCC(=O)c2ccc3c(c2)NC(=O)CO3)cc1OC returned NALP3 yeast inh 7, tim23-1 inh -9, tim10-1 inh -11 and TIM10 inh -8.
For S=C(c1ccc(-c2cccc(Cl)c2)o1)N1CCCCC1 the results were NALP3 yeast inh 5, tim23-1 inh 28, tim10-1 inh 26, NALP1 inh 38* and TIM10 inh 29.

Bioassay records as filed in PubChem BioAssay.
